# Screens from PubChem.
# Shown is part of a subset that was picked to be rich in hits.
# Shiga toxin inh – Shiga toxin inhibition | Vero cells, Shiga toxin protein synthesis inhibition reporter | inhibition, % at 38.7 µM | 9.2% of 290,000 active; in the data active means inhibition mostly above about 28%, no sharp cut-off; inactive means mostly below about 43%
# Cycloheximide cs – counter-screen for Shiga toxin inhibitors: cycloheximide protein synthesis inhibition. max response, %. AID 2314. 12% of 300,000 active. cell reporter, cycloheximide protein synthesis inhibition counterscreen; in the data active means max response mostly above about 13%, no sharp cut-off; inactive means mostly below about 14%; further: read at 38.3 µM for the half of the compounds with a filed dose
# AmpC inh detg – inhibitors of E. coli AmpC beta-lactamase with detergent. AmpC hydrolysis of nitrocefin, absorbance 480 nm, 0.01% Triton. Potency, µM (doses to about 114 µM), usual class: inhibitors. 0.041% of 370,000 active. AID 485294; further: nearly all actives have a fitted effect of over 25% in size
# Target sequence (P00811 whole entry, looked up): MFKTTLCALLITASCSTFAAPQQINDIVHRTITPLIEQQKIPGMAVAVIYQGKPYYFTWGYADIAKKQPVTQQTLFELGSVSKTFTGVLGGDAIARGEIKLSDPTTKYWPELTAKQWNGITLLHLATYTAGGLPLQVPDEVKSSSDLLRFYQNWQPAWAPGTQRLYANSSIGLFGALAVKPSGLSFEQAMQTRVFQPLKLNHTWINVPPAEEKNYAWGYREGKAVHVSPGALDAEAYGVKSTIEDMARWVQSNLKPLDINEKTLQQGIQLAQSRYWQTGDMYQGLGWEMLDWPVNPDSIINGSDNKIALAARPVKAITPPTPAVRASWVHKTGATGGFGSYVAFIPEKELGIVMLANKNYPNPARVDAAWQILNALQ
#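 AmpC (5.3 nM in the dispensed reagent) in 20 mM phosphate pH 7.0 with 0.01% (detergent screen) or 0.0001% Triton X-100 was preincubated with compounds for 15 min at room temperature. Nitrocefin was then added from an 800 uM solution, and hydrolysis was followed at 480 nm.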
# NS1 function inh – inhibitors of influenza NS1 protein function | Potency, µM (top dose mostly 46.1 µM) | 0.4% of 270,000 active | AID 2326; calls by dose curve; further: actives are rising curves; nearly all actives have a fitted effect of over 50% in size
#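 Compounds were scored for reversing the slow growth caused by influenza A NS1 in S. cerevisiae, measured by optical density at 600 nm. Assay medium contained 2% galactose at pH 6.0; NS1-free yeast of the same strain were the positive control.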
# AmpC inh no detg – blocks E. coli AmpC beta-lactamase in detergent-free assay. AID 485341. 0.52% of 330,000 active. Potency, µM (doses to about 57.1 µM), hits mostly inhibitors. AmpC nitrocefin hydrolysis, absorbance 480 nm, 0.0001% Triton. P00811; further: nearly all actives have a fitted effect of over 20% in size
#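 20 mM phosphate pH 7.0 + 0.01% (detergent screen) or 0.0001% Triton X-100; 5.3 nM AmpC reagent; cpd preinc 15 min RT; nitrocefin (800 uM stock) to start; A480 q20 s × 4 min; Activity was normalised to no-enzyme and no-compound control wells.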
# Hits are given with their value; n = inactive; u = inconclusive; x = not tested or not shown; [ ] = dose if it differs, or a comment. Unless noted, the call rests on the fitted dose curve; in most records, active means well fitted curve in the direction sought with a large enough effect; inconclusive means small, poorly fitted or top-dose-only effect, or another doubt; inactive means no such curve, though single readings can be large; an effect the other way counts as inactive or inconclusive.
SMILES,Shiga toxin inh,Cycloheximide cs,AmpC inh detg,NS1 function inh,AmpC inh no detg
COc1ccc2nc(NCN3C(=O)c4ccccc4C3=O)sc2c1,x,x,x,n,x
COc1n[nH]c(C(=O)Nc2nc3ccccc3s2)c1[N+](=O)[O-],75,33,n,n,n
CC(C)CCC[C@@H](C)[C@H]1CC[C@H]2[C@@H]3CC=C4C[C@@H](O)CC[C@]4(C)[C@H]3CC[C@]12C,n,n,x,x,x
Cc1cc(C(=O)Nc2ccc3ccccc3c2)c(C)o1,96,32,n,n,n
CC(=O)Nc1ccccc1C(=O)C(=O)Nc1ccc(C)c(C)c1,40,40,n,n,n
CC(C)CC1(C)NC(=O)N(CC(=O)NC(=O)Nc2ccc3c(c2)OCCO3)C1=O (stereo not given),48,58,n,n,n
O=C1NC(=O)C(=Cc2ccc(N3CCOCC3)cc2)C(=O)N1,n,n,n,x,n
COC(=O)CCN1CCc2cc(N=Nc3ccc([N+](=O)[O-])cc3)ccc21,n,39.1,n,n,n
N#CC1=C(N)Nc2nc3ccccc3n2C1c1ccc(Cl)cc1 (stereo not given),n,n,u,n,13µM
O=C1c2ccccc2C(=O)N1c1cccc(-c2csc(Nc3ccc4c(c3)OCO4)n2)c1,71,20,n,n,n
O=S(=O)(c1ccc(Cl)s1)N1CCCc2cccc(O)c21,84,50,n,n,n
COc1ccccc1NC(=O)CSc1nncn2c1cc1sccc12,x,x,n,x,x
O=C(NCC(c1cccnc1)N1CCN(c2ccccc2F)CC1)c1ccc(F)cc1 (stereo not given),x,x,n,x,x
COc1ccc(-n2c(SCc3ccccc3F)nc3c([nH]c4ccccc43)c2=O)cc1OC,x,x,n,x,x
COc1ccc(-c2noc(-c3ccccc3C(=O)NCc3ccco3)n2)cc1,n,15.0,u,n,n
CCc1ccc(NC(=O)C(=O)NCC(c2ccc3c(c2)OCO3)N2CCN(C)CC2)cc1 (stereo not given),x,x,n,x,x
CCOc1cc(CNCc2cccnc2)ccc1OCC(=O)NC(C)(C)C,n,n,n,n,n
COc1ccc(-c2coc3cc(OC(C)=O)c(OC)cc3c2=O)cc1,x,x,x,x,n
CC(C)(C)c1cc[n+](C2=C([O-])c3ccccc3C(=O)/C2=N\S(=O)(=O)c2ccccc2)cc1,95,58,n,n,n
Cc1ccc(N=N/C(=C\O)C(=O)c2ccncc2)cc1,n,n,n,n,n
CCOc1ccccc1CNC(=O)C1CCN(C(=O)N2CC(CC)Oc3ccc(C)cc32)CC1 (stereo not given),x,x,n,x,x
CCOc1ccccc1NC(=O)C1CCCN(c2ncnc3onc(-c4ccc(F)cc4)c23)C1 (stereo not given),x,x,n,x,x
N#Cc1c(NC(=O)C2CCCO2)sc2c1CCCCCC2 (stereo not given),84,39,n,n,n
N#C/C(=C/c1cc(Br)cs1)C(=O)NCC1CCCO1 (stereo not given),n,n,n,n,n
C[C@@H](NC(=O)c1[nH]cnc1C(=O)Nc1cccc(Cl)c1)c1ccccc1,x,x,n,x,n
SMILES,Shiga toxin inh,Cycloheximide cs,AmpC inh detg,NS1 function inh,AmpC inh no detg
NC1=NCC2c3ccccc3Cc3ccccc3N12 (stereo not given),n,n,x,x,x
C=CCNC(=O)COCc1cc(-c2ccc3c(c2)OCO3)on1,39,27,n,n,n
COC(=O)Cc1ccc(NC(=S)Nc2ccccn2)cc1,73.8,31.0,n,n,n
O=C(N/N=C/c1cccc(O)c1)c1csc2ccccc12,87,49,u,n,n
CCCN1C(=O)c2cc(C(=O)NC3CCCCCC3)ccc2C1O (stereo not given),41,34,u,n,1.4µM
COc1ccc(C(=O)Nc2ccc(N3CCOCC3)cc2)cc1OC,n,n,u,n,n
O=C(Nc1ccc(CN2CCCCC2)cc1)c1cccc(F)c1,39,31,n,n,n
CN1CCN(c2nc(-c3ccccc3O)nc3ccccc23)CC1,n,n,n,n,n
c1ccc(COc2ccc(OCCCN3CCCCC3)cc2)cc1,53,32,n,n,n
CCn1c(=O)cc(OCC(=O)N2CCN(c3cccc(Cl)c3)CC2)c2ccccc21,x,x,n,x,x
O=C(NC1CCN(Cc2ccccc2)CC1)c1ccc(Cn2c(=O)c3ccccc3n(Cc3ccc(Cl)cc3)c2=O)cc1,x,x,n,x,x
Cc1ccc(NC(=O)CSc2nc3c(oc4ccccc43)c(=O)n2Cc2ccco2)cc1,x,x,n,x,x
CCOc1ccc(OCc2ccc(C(=O)N/N=C(\C)c3ccccn3)cc2)cc1,n,40,u,x,n
O=c1oc(Cl)c(Cl)c2ccccc12,x,x,n,n,n
Cc1oc2ccc(O)cc2c1C(=O)c1ccccc1,n,14.7,n,n,n
Cc1[nH]c2ccccc2c1/C=C(\C#N)C(=O)NCC1CCCO1 (stereo not given),n,18,n,n,n
CSc1ncccc1C(=O)Nc1nc2c(C)cccc2s1,n,n,n,n,n
Cc1ccc(Nc2nc(N)c3ccccc3n2)cc1C,37,20,n,n,n
CC(=O)N1CCc2cc(S(=O)(=O)NC(CC(C)C)C(=O)NCCc3cccc(C)c3)ccc21 (stereo not given),x,x,n,x,x
COc1cc(C(=O)NCC(=O)NC(C)CCc2ccccc2)cc(OC)c1OC (stereo not given),n,n,n,n,n
N#Cc1cc2c(nc1S(=O)(=O)Cc1ccccc1)CCCC2,n,n,n,x,n[11.4 µM]
CCCN1CCC(Oc2cccc(C(=O)NCCc3ccccc3)c2)CC1,72,56,n,u,n
CCOC(=O)N1CCN(C(=O)COC(=O)C2CCN(S(=O)(=O)c3ccc(C)c(C)c3)CC2)CC1,x,x,u,x,n
O=C(Nc1nnc(-c2ccccc2Cl)o1)c1nc2ccccc2s1,22,14,u,n,n
O=C(c1ccc(O)cc1)c1ccc(Cl)cc1,n,21,u,n,n
SMILES,Shiga toxin inh,Cycloheximide cs,AmpC inh detg,NS1 function inh,AmpC inh no detg
Cc1cc(Br)ccc1SCC(=O)N1CCN(S(=O)(=O)c2ccccc2)CC1,38.3,32.9,n,n,n
Cc1cccn2c(=O)c3cc(C(=O)N4CCCC(C)C4)sc3nc12 (stereo not given),n,n,u,n,n
COCC(=O)N1CCC(Oc2ccc(C(=O)N(C)CCCC3CCCC3)cc2)CC1,n,21.7,n,n,n
COc1cccc(CNC(=O)C2CCC(CNS(=O)(=O)c3ccc4c(c3)CCCC(=O)N4)CC2)c1 (stereo not given),x,x,n,x,x
CC(C)CNC(=O)CSc1nnc2ccccn12,n,n,n,x,n
CN(C)/C=C/C(=O)c1ccc(Br)cc1,61,26,n,n,n
O=[N+]([O-])c1nn(-c2ccc3c(c2)OCCO3)n(O)c1=Nc1ccc(Cl)cc1,117,34,n,n,n
CC(C)(C)C1CCc2c(sc(NC(=O)c3cccs3)c2C(=O)N2CCCCC2)C1 (stereo not given),n,n,u,n,n
Cc1cnccc1CNC(=O)C1CCC(=O)N(Cc2ccc(Cl)cc2)C1 (stereo not given),n,n,n,n,n
COc1ccc(CCn2c(C)nc3ccccc3c2=O)cc1OC,n,n,n,n,n
Cc1ccc(C)c(OCc2nc3ccccc3[nH]2)c1,88,43,n,x,n
CSC1=NSC2=NC(=O)/C(=C\c3coc4ccccc4c3=O)C(=N)N12,n,n,u,n,n
Nc1nc(-c2ccc(Cl)cc2)nn1C(=O)c1cccnc1,31.2,24.9,u,n,n
Cn1c(NCCCCO)nc2c1c(=O)n(Cc1ccc(Cl)cc1)c(=O)n2C,x,x,n,x,x
